697 NFkB inh: inhibitors of PMA/ionomycin-induced NF-kB reporter, 697 cells, primary screen, B-cell NF-kB inhibitor project, cell-based, luminescence, uHTS. 697 B-cell NF-kB luciferase reporter, 16 h. inhibition, % at 4 µM. 330,000 compounds, 0.33% hits. AID 435022, 2010; in the data active means inhibition above about 35%
Gli-Sufu antag: Gli-Sufu pathway antagonists, primary screen, luciferase luminescence, Sufu-KO-LIGHT cells, uHTS | 340,000 compounds, 0.74% hits | inhibition, % at 5 µM | Sufu-KO-LIGHT fibroblasts, Gli luciferase reporter luminescence;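 active means inhibition above about 55%, limit read from the data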;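 further: 0% = DMSO-treated cells and 100% = wells with medium but no cells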
Mdm2-MdmX inh: inhibitors of human Mdm2-MdmX association, primary screen, cell-based, luminescence, split luciferase, SaOS-2, uHTS; Protein Mdm4 (Homo sapiens) + E3 ubiquitin-protein ligase Mdm2 (Homo sapiens), …; SaOS-2 split-luciferase Mdm2/MdmX complementation; inhibition, % at 8 µM; 330,000 compounds, 3% hits;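 active means inhibition of at least 50% at 8 µM in the primary screen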
Target sequence (O15151 whole entry, looked up): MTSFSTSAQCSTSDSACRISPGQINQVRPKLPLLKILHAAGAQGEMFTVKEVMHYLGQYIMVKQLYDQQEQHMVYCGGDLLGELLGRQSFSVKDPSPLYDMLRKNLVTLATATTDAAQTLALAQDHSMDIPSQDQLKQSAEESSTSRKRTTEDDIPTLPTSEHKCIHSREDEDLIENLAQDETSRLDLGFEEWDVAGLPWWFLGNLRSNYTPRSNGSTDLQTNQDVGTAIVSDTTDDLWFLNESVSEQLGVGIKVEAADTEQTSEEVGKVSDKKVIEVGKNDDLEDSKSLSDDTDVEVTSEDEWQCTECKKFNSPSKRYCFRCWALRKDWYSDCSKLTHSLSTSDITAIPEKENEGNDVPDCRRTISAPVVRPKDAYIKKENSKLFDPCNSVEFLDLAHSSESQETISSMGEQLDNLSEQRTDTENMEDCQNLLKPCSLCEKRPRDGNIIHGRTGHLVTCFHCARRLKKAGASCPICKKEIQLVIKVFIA
Target sequence (Q00987 whole entry, looked up): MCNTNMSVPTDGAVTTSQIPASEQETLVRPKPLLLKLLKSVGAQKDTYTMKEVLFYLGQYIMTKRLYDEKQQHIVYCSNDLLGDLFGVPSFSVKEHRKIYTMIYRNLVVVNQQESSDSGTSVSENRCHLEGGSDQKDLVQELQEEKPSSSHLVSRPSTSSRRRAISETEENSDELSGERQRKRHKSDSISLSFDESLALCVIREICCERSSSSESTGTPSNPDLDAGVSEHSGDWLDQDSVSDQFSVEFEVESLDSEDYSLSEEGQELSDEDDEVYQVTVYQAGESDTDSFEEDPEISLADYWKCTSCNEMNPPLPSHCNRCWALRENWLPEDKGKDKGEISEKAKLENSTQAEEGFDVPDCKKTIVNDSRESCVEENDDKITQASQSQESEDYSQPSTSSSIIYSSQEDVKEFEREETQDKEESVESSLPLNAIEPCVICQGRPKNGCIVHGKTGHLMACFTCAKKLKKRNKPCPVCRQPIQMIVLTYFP
Shn3 3UTR inh: reduction of Shn3 3'UTR firefly luciferase signal, primary screen, Schnurri-3 inhibitor project, cell-based, Clone20 osteoblasts, set 2; 360,000 compounds, 0.52% hits; inhibition, % at 12.5 µM; Clone20 osteoblast Shn3 3'UTR firefly luciferase, 24 h;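 active means mean inhibition of at least 75% with every replicate also reaching 75%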;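 further: 0% = median of neutral control wells and 100% = pilot-screen positive control compound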
Jurkat NFkB inh: inhibitors of induced NF-kB luciferase reporter, primary screen, TCR NF-kB activation inhibitor project, cell-based, luminescence, uHTS. Jurkat, PMA/ionomycin-induced NF-kB luciferase reporter. inhibition, % at 4 µM. 330,000 compounds, 0.53% hits. AID 435003, 2010; in the data active means inhibition above about 50%
Mdm2 MdmX conf: Mdm2-MdmX complex disruptors, retested hits, confirmation, luminescence, single concentration; shares compounds with Mdm2-MdmX inh; Mdm2-MdmX binding, luminescent assay; inhibition, % at 8 µM; 10,000 compounds, 55% hits; AID 489028, 2010; in the data active means inhibition above about 40%
FLuc counter: full-length luciferase signal inhibition, confirmation, counter-screen for Mdm2/MdmX interaction inhibitor project, cell-based, single concentration, SaOS-2 | shares compounds with Mdm2-MdmX inh | SaOS-2 full-length luciferase counterscreen, luminescence | inhibition, % at 8 µM | 6,200 compounds, 77% hits;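 active means mean inhibition at 8 µM reaching about 37%, which flags the compound as non-specific, limit read from the data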;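 further: p53-null SaOS-2 cells with luciferase driven by a doxycycline-inducible promoter; compound on cells about two nights before reading with doxycycline added after day one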
Starred values were filed as active, the others as inactive; . = no result given. Most compounds without a hit are left out; they make up all but 3.8% or so of the library.

SMILES | 697 NFkB inh | Gli-Sufu antag | Mdm2-MdmX inh | Shn3 3UTR inh | Jurkat NFkB inh | Mdm2 MdmX conf | FLuc counter
CCOC(=O)SC1=N/C(=C\c2ccc(N(C)C)cc2)C(=O)S1 | -8 | -14 | -29 | 5 | -1 | . | .
Cn1c(N2CCN(C(=O)NC34CC5CC(CC(C5)C3)C4)CC2)nc2ccccc21 | -49 | 11 | 15 | -4 | -15 | . | .
C=CCC(C(=O)Oc1c(C(C)(C)C)cc(C)cc1C(C)(C)C)c1ccccc1 (centres undefined) | 14 | -2 | 16 | 6 | -6 | . | .
CCOC(=O)c1c(NC(=S)N2CCCCC2)sc2c1CCN(C(=O)OCC)C2 | 5 | 26 | 72* | -3 | -5 | 15 | .
COc1ccc2oc(/C=C/N(C)C)c(C(=O)c3ccc(Cl)cc3)c2c1 | 25 | -3 | 79* | 37 | -10 | 26 | .
COc1cccc(-c2sc3ccc(OC)cc3c2C#CCCO)c1 | -8 | -7 | 26 | 4 | -11 | . | .
Cc1ccc([C@H]2C[C@H](O)[C@@H](n3cc(-c4ccc(F)cc4)nn3)CN2CC2CCCCC2)cc1 | . | . | . | 7 | . | . | .
O=C(COC(=O)c1ccccc1C(=O)c1ccc(Cl)c([N+](=O)[O-])c1)NC1CCCCCC1 | 14 | -3 | 96* | 26 | 20 | 100* | 51*
Nc1[nH]nc2nc(NCc3ccccc3)c3c(c12)CCN(Cc1ccccc1)C3 | -22 | -31 | 53* | 10 | -2 | 20 | .
COC(CNC(=O)CCc1c(C)nc2c(c(C)nn2-c2ccc(C)cc2)c1C)OC | -13 | 2 | 16 | 20 | -26 | . | .
CCN1CCN(c2cc(C)c3cc(NC(=O)c4cc(OC)cc(OC)c4)ccc3n2)CC1 | -16 | -10 | 36 | . | -8 | . | .
COc1ccc(/C=N/Nc2cc(C)nc(-n3nc(C)cc3C)n2)c(OC)c1 | -6 | 34 | 55* | 80 | 13 | 38 | 48*
O=C(O)c1ccc(O)c(O)c1 | 5 | 3 | -15 | 1 | -15 | . | .
COc1ccc2[nH]c3c(c2c1)CCN1C(=O)C(CC(=O)NCCN2CCOCC2)C[C@H](C(=O)N2CCOCC2)[C@@]31CCC1CCCC1 (some centres undefined) | 6 | 0 | 66* | 4 | . | -15 | .
CCOC(=O)/C(C#N)=C/c1cc(C)n(-c2ccc(C)cc2)c1C | -154 | 7 | -58 | -24 | -130 | . | .
COc1cccc(/C=N/NC(=O)c2cc(-c3cccn3C)n[nH]2)c1O | 4 | 9 | 53* | 73 | 35 | 64* | 32
Cc1[nH]c(=O)sc1C(=O)NCc1ccc([N+](=O)[O-])cc1 | . | . | . | 2 | . | . | .
O=C(CSc1nc(-c2ccc(F)cc2)cc(C(F)(F)F)n1)Nc1ccc2c(c1)OCO2 | -6 | 13 | 61* | 47 | 14 | 37 | 75*
Cc1nc(-c2ccc(F)cc2)c(CC(=O)N(C)CC(=O)Nc2ccc(F)cc2)s1 | -48 | 6 | 15 | -2 | -26 | . | .
Clc1ccc(-n2nnnc2Sc2ncnc3sccc23)cc1 | -55 | 3 | 90* | 56 | 18 | 74* | 43*
CC1CCN(CC(=O)Nc2cccc(C(=O)Nc3cccc(C(F)(F)F)c3)c2)CC1 | -1 | -6 | 26 | 78 | 0 | . | .
CCN(CC)c1ccc(/C=N/NC(=O)CNC(=O)C2COc3ccccc3O2)c(O)c1 (centres undefined) | -10 | 51 | 77* | 90* | 36 | 76* | 22
O=C(NNc1c2ccccc2nc2ccccc12)c1ccc(Cl)cc1 | -2 | 10 | 87* | -1 | -17 | 67* | 43*
COc1ccccc1C(CNC(=O)c1cccc(S(=O)(=O)N2c3ccccc3CC2C)c1)N(C)C (centres undefined) | . | -8 | . | 5 | . | . | .
COc1ccc(C(=O)/C=C/c2ccc(OC)c(Cn3nnc4ccccc43)c2)cc1 | -8 | -2 | 62* | -4 | 17 | 43* | 68*
SMILES | 697 NFkB inh | Gli-Sufu antag | Mdm2-MdmX inh | Shn3 3UTR inh | Jurkat NFkB inh | Mdm2 MdmX conf | FLuc counter
C=C1[C@@H](O)[C@@H]2O[C@]3(CC[C@H](/C=C/[C@@H](C)[C@@H]4CC(C)=CC5(O[C@H](C[C@@](C)(O)C(=O)OC)CC[C@H]5O)O4)O3)CC[C@H]2O[C@@H]1[C@@H](O)C[C@H](C)[C@H]1OC2(CCCCO2)CC[C@H]1C (some centres undefined) | -13 | 90* | 100* | . | -5 | 100* | 1
Cc1ccc(OCCn2c(NC(=O)c3ccco3)nc3ccccc32)cc1 | 18 | -3 | 42 | 15 | -2 | . | .
CC(C)(C)Nc1c(C2CCNCC2)nc2c(OCc3ccccc3)cccn12 | . | . | . | -4 | . | . | .
O=C(/C=C/c1cccc(Cl)c1)NCCN1CCOCC1 | -49 | 2 | 76* | -16 | -35 | -18 | .
CC(C)CN(CC(C)C)c1nn[nH]n1 | . | -1 | . | 0 | . | . | .
COc1ccccc1C/C(N)=N/OC(=O)c1ccc2c(c1)OCO2 | 3 | 2 | 78* | -22 | -2 | 41* | 70*
O=C(Nc1ncccc1O)c1ccc(Cl)c(S(=O)(=O)N2CCCC2)c1 | . | . | . | 4 | . | . | .
CC(C)(C)OC(=O)NCCCCCNC(=O)c1[nH]cnc1C(=O)Nc1ccc(Cl)cc1 | -9 | 9 | 64* | 14 | 4 | 36 | 59*
COc1ccc(-n2cc(-c3ccccc3)c3c(N4CCOCC4)ncnc32)cc1 | 22 | 15 | 74* | 24 | 39 | 62* | 80*
C[C@H](CO)N1C[C@H](C)[C@@H](CN(C)C(=O)Nc2ccc(C(F)(F)F)cc2)Oc2c(NC(=O)Nc3ccccc3)cccc2C1=O | 4 | 9 | 34 | 1 | -7 | . | .
Cc1ccc(S(=O)(=O)CCc2nnc(NC(=O)CCl)s2)cc1C | 22 | 3 | 75* | -9 | -2 | 11 | .
CC(=O)N(Cc1ccc(F)cc1)C1=C(NCCc2ccccc2)C(=O)c2ccccc2C1=O | 7 | 75* | 80* | 38 | 16 | 85* | 52*
CCC(C)N(C(=O)COC(=O)c1ccc(N)c([N+](=O)[O-])c1)C1CCS(=O)(=O)C1 (centres undefined) | . | . | . | 1 | . | . | .
COc1cccc(N=CNc2cccc(OC)c2)c1 | . | -15 | . | -8 | . | . | .
CCn1c2ccccc2c2cc([N+](=O)[O-])ccc21 | 10 | -3 | -4 | 11 | 2 | . | .
Cc1cccc(Nc2cc(=O)n(C)c(=O)n2C)c1 | . | . | . | -3 | . | . | .
CC(C)(C)c1csc(NC(=O)CCS(=O)(=O)c2ccc(F)cc2)n1 | . | . | . | 5 | . | . | .

Screening data: PubChem, several laboratories
